This passage reports composite z-score and z-score results from PubChem BioAssay.

Assay [1] deals with Wnt5a (protein binding on small-molecule microarray). Description: Wnt5a binders on small-molecule microarray, primary screen, biophysical, 635/667 nm fluorescence (AID 1142).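 Also: fluorescence read at 667 nm with signal to noise per printed feature.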 The note with it: 635 nm fluorescence, higher = more signal.
Assay [2] is described as follows: cell viability in Huh7 cells, primary screen, cytotoxicity control for HCV replication inhibitor project, CellTiter-Glo luminescence, basal, 48 h (AID 1143).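 Also: Huh7 hepatoma cells carrying a hepatitis C replication reporter with no stimulus; test concentration not given here.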 The note with it: Huh7 HCV replicon, higher = more signal, called active from +8 up or from −8 down.
Assay [3] in a line: P. aeruginosa biofilm formation inhibitors, primary screen, PAO1 strain, BacTiter-Glo luminescence, LB-PBS (AID 1144). The note with it: 12 h, higher = more signal.
Assay [4] can be described thus: CREB reporter modulators without forskolin, primary screen, cell-based, PC12, CRE-LacZ reporter, unstimulated (AID 1145). The note with it: no forskolin, luminescence, 4.5 h, higher = more signal, called active from +8 up or from −8 down.
The nature of assay [5]: CREB reporter modulators under forskolin, primary screen, cell-based, PC12, CRE-LacZ reporter, forskolin-stimulated (AID 1146).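 Also: PC12 cells with 6xCRE LacZ reporter stimulated by forskolin 10 µM; beta-galactosidase reporter signal reflecting CREB driven transcription.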 As to conditions: luminescence, 4.5 h, higher = more signal, called active from +8 up or from −8 down.
The target of assay [6] is Streptavidin (Streptomyces avidinii) (UniProt P22629). Put plainly: streptavidin binders on small-molecule microarray, primary screen, artefact control for SMM compound annotation, biophysical, 635/667 nm fluorescence (AID 1147).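 Also: signal reflects streptavidin binding to arrayed compounds as a control protein.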 As to conditions: streptavidin binding, higher = more signal.
Assay [7] in a line: small-molecule binders of probe aInhba, primary screen, biochemical, small-molecule microarray, 635/667 nm fluorescence (AID 1148).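 Also: score merges 667nm spot fluorescence with signal-to-noise for antibody binding to printed compounds.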 The note with it: higher = more signal.
Assay [8] concerns the target Torsin-1A (Homo sapiens) (UniProt O14656). Description: torsin A binders from cell lysate, primary screen, small-molecule microarray, wild-type, 635/667 nm (AID 1149). The note with it: COS7 hTOR1A-WT lysate, 635 nm fluorescence, higher = more signal.
Assay [9] shares this target. Put plainly: small-molecule binders of mutant TOR1A in lysate, primary screen, cell lysate, small-molecule microarray, COS7 lysate, 635/667 nm fluorescence (AID 1150).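 Also: score pools 667 nm emission and signal to noise measuring lysate protein binding.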 As to conditions: COS7 hTOR1A mutant lysate, 635 nm fluorescence, higher = more signal.
In assay [10] the test system is Sonic hedgehog protein (Shh). Put plainly: small-molecule binders of Shh protein, primary screen, biochemical, small-molecule microarray, 635/667 nm fluorescence (AID 1151).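 Also: Shh protein binding to compounds spotted on small-molecule microarray slides; score combines spot fluorescence intensity with signal-to-noise across triplicate slides.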 As to conditions: small-molecule microarray binding, 635 nm fluorescence; higher = more signal.
Assay [11] in a line: E. coli DRC41 culture turbidity changes, primary screen, E. coli filamentation inducer project, strain DRC41, OD650, 48 h (AID 1152).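 Also: E. coli MC1000 strain DRC41 lacking acrAB efflux pump and sulA.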 As to conditions: E. coli DRC41 (acrAB sulA), higher = more signal, called active from +8 up or from −8 down.
A short description of assay [12]: small-molecule binders of probe aLefty1, primary screen, biochemical, small-molecule microarray, 635/667 nm fluorescence (AID 1153).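 Also: score merges spot fluorescence with signal-to-noise ratio from the scanned slide images.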 As to conditions: higher = more signal.
Assay [13] is described as follows: PSAC antagonists in infected red cells, primary screen, cell-based, P. falciparum Indochina, OD700, 1 h (AID 1154). The note with it: P. falciparum Indochina infected RBC osmotic lysis, higher = more signal, called active from +8 up or from −8 down.
Assay [14] can be described thus: PSAC antagonists in infected red cells, primary screen, cell-based, P. falciparum Indochina, OD700, 2 h (AID 1155).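 Also: lysis reports solute entry through the parasite surface anion channel PSAC; channel blockers reduce lysis of infected cells.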 As to conditions: P. falciparum Indochina infected erythrocytes, osmotic lysis OD700; higher = more signal, called active from +8 up or from −8 down.
A short description of assay [15]: osmotic lysis modulators in infected erythrocytes, primary screen, PSAC antagonist project, cell-based, P. falciparum Indochina, OD700, 3 h (AID 1156). As to conditions: higher = more signal, called active from +8 up or from −8 down.
Assay [16] can be described thus: PSAC antagonists in infected red cells, primary screen, cell-based, P. falciparum Indochina, OD700, 18 h (AID 1157). The note with it: P. falciparum Indochina infected erythrocytes, osmotic lysis OD700, 18 h; higher = more signal, called active from +8 up or from −8 down.
A short description of assay [17]: modulators of S6 phosphorylation in cells, primary screen, cell-based, A549, cytoblot, luminescence, serum-stimulated (AID 1158).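 Also: serum-stimulated A549 lung adenocarcinoma cells; signal is phosphorylated S6 detected by cytoblot immunostaining with HRP secondary.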 As to conditions: A549 phospho-S6 cytoblot, 5 h, higher = more signal.
Assay [18] deals with NADPH oxidase 2 (Homo sapiens) (UniProt P04839). Description: NOX2-dependent H2O2 signal modulators, primary screen, NOX inhibitor project, cell-based, HEK293-NOX2, PMA-stimulated, Amplex Red fluorescence (AID 1159). Also: test concentration not given here. As to conditions: 45 min, higher = more signal, called active from +8 up or from −8 down.
Assay [19] has as its target NADPH oxidase 4 (Homo sapiens) (UniProt Q9NPH5). Description: NOX4-dependent H2O2 signal modulators, primary screen, NOX inhibitor project, cell-based, HEK293-NOX4, tetracycline-induced, Amplex Red fluorescence (AID 1160). As to conditions: 45 min, higher = more signal, called active from +8 up or from −8 down.
Assay [20] has as its target NADPH oxidase 5 (Homo sapiens) (UniProt Q96PH1). Put plainly: NOX5-dependent H2O2 signal modulators, primary screen, NOX inhibitor project, cell-based, HEK293-NOX5, Amplex Red fluorescence (AID 1161). The note with it: HEK293-NOX5, ionomycin, 45 min, higher = more signal.

The source made the active and inactive calls. Unless noted, no rule for the calls is given here.

Streptavidin (Streptomyces avidinii), sequence (P22629 whole entry, looked up): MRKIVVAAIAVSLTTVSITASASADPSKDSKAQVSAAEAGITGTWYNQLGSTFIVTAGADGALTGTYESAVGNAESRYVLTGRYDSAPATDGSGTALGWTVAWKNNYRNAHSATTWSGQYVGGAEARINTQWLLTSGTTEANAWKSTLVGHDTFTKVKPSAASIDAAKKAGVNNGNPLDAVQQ
Torsin-1A (Homo sapiens), sequence (O14656 whole entry, looked up): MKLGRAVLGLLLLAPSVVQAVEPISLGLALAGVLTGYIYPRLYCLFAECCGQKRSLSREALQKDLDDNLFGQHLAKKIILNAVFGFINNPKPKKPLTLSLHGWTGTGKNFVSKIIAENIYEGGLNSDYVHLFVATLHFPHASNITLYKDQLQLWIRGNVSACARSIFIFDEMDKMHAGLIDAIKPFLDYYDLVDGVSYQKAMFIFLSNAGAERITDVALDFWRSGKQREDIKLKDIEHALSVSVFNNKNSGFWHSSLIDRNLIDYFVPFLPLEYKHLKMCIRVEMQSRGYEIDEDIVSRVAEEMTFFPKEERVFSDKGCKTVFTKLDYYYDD
NADPH oxidase 2 (Homo sapiens), sequence (P04839 whole entry, looked up): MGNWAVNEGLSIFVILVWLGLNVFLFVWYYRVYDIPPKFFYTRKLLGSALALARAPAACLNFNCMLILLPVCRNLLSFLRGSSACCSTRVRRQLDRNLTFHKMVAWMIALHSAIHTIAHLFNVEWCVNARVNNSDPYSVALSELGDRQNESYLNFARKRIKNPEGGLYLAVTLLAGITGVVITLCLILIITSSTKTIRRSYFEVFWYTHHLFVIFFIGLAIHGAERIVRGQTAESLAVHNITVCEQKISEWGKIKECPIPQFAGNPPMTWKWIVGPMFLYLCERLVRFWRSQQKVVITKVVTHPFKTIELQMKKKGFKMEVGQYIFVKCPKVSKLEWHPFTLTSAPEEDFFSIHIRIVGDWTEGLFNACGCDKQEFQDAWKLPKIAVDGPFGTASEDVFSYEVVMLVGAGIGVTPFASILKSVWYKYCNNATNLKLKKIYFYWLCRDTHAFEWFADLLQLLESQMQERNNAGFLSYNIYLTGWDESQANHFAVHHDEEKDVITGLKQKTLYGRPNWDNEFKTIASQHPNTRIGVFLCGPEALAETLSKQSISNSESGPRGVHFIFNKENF
NADPH oxidase 5 (Homo sapiens), sequence (Q96PH1 whole entry, looked up): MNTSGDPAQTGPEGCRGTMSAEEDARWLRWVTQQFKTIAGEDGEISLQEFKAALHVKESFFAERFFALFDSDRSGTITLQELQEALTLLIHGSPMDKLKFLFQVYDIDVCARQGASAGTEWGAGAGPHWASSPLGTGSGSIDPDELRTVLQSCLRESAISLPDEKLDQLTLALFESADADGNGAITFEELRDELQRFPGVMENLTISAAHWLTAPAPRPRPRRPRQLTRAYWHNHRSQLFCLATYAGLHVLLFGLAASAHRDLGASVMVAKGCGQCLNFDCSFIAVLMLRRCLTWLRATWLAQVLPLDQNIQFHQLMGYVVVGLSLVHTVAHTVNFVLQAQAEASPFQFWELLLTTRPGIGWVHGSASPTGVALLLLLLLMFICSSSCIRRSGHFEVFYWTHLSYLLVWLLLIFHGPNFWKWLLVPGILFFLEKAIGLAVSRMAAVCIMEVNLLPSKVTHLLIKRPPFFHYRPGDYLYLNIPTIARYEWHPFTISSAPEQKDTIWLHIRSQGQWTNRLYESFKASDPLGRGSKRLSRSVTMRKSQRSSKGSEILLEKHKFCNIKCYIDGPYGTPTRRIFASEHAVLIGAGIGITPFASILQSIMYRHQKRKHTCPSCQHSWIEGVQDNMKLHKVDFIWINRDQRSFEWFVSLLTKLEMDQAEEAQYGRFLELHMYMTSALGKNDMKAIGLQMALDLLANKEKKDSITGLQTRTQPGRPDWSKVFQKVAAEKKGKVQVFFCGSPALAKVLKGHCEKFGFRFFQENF
NADPH oxidase 4 (Homo sapiens), sequence (Q9NPH5 whole entry, looked up): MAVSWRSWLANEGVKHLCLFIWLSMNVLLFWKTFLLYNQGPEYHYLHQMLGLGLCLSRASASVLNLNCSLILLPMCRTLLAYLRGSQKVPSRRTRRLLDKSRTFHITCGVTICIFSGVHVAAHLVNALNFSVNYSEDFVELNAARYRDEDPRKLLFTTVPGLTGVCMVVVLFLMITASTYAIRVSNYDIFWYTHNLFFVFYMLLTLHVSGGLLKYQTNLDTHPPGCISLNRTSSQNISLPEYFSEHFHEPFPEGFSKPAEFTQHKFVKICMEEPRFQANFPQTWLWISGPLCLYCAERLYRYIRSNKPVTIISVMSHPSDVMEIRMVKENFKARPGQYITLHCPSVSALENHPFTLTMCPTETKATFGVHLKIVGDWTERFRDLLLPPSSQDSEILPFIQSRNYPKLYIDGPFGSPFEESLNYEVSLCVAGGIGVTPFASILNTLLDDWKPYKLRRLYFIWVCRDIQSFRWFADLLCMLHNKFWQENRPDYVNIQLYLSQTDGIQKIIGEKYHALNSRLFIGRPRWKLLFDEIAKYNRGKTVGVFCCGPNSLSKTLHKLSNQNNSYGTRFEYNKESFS

As for `C#CCCCON=C1C[C@@H](O)[C@@H](O)[C@@H]2[C@@H]3C(=O)N(C[C@@H]4CCCO4)C(=O)[C@@H]3CC[C@@H]12`, the composite z-score in assay [1] is 0.195; in [6], 0.269; in [7] it was -0.142; in the assay with Torsin-1A (Homo sapiens) [8], 0.308; with Torsin-1A (Homo sapiens) [9] it was 0.28; in [10], 0.305. This molecule returned a composite z-score in [12] of 0.145. In addition, the z-score in [2] was 0.0109 (inactive); in assay [3], -0.164 (inactive); in assay [4], 0.0687 (inactive); in [5], 0.305 (inactive); in assay [11], 0.225 (inactive); in [13], -0.262 (inactive). Besides, the z-score was 0.284 (inactive) in [14]; -1.08 (inactive) in assay [15]; 0.354 (inactive) in [16]; -0.53 in assay [17]; -3.03 (inactive) in assay [18]; 0.424 (inactive) in [19]. The molecule also showed a z-score in assay [20] of -0.0863.
As to `C[C@H]1CC[C@@H](C(=O)O)N[C@@H]1c1cccc(N2CCCC2=O)c1`, the composite z-score in [1] was 0.0767; in assay [6], -0.0712; in assay [7], -0.134; with Torsin-1A (Homo sapiens) [8] it was 0.203; with Torsin-1A (Homo sapiens) [9], 0.286; in assay [10], 0.189. The molecule further yielded a composite z-score in assay [12] of -0.103. The z-score in assay [2] was 0.0659 (inactive); in assay [3] it was -0.43 (inactive); in [4] it was -0.437 (inactive); in assay [5], -1.1 (inactive); in [11], 1.04 (inactive); in [13], 0.162 (inactive). Moreover, the z-score in assay [14] was 0.677 (inactive); in [15], 0.121 (inactive); in [16], 0.125 (inactive); in assay [17], 0.42; in assay [18] it was -0.207 (inactive); in assay [19], 0.00437 (inactive). For the same molecule, the z-score in assay [20] is 0.682.
Take `COc1cccc([C@H]2Oc3ccc(OC)cc3C(=NO[C@@H](C)c3cc(-c4c(C)cc(C)cc4C)no3)[C@@H]2O)c1`: the composite z-score was -0.556 in assay [1]; -0.756 in assay [6]; -0.23 in [7]; -1.26 in the assay with Torsin-1A (Homo sapiens) [8]; -0.489 with Torsin-1A (Homo sapiens) [9]; -2.3 in assay [10]. In assay [12], this molecule showed a composite z-score of -0.0061. The z-score in [2] is -0.686 (inactive); in assay [3], 0.409 (inactive); in assay [4] it was 1.42 (inactive); in assay [5], 0.596 (inactive); in assay [11] it was -1.74 (inactive); in assay [13], 5.05 (inactive). Further, the z-score in assay [14] is 1.38 (inactive); in assay [15], -0.0548 (inactive); in assay [16], 0.907 (inactive); in [17], -0.902; in [18], 0.314 (inactive); in [19], 0.21 (inactive). In assay [20], this molecule returned a z-score of -0.577.
Take `CCN1C(=O)[C@H]2[C@H]3[C@H](O)[C@H](O)CC(=NO[C@@H]4O[C@H](COC(C)=O)[C@@H](OC(C)=O)[C@H](OC(C)=O)[C@H]4OC(C)=O)[C@@H]3CC[C@H]2C1=O`: the composite z-score in assay [1] was 0.352; in assay [6] it was 0.0251; in assay [7], -0.0221; with Torsin-1A (Homo sapiens) [8], 0.331; with Torsin-1A (Homo sapiens) [9], 0.0248; in assay [10], 1.03. In assay [12], this molecule gave a composite z-score of 0.227. Further, the z-score was 0.772 (inactive) in assay [2]; 1.22 (inactive) in assay [3]; -0.882 (inactive) in assay [4]; 0.171 (inactive) in assay [5]; 0.59 (inactive) in [11]; 0.202 (inactive) in assay [13]. Moreover, the z-score in assay [14] is 0.195 (inactive); in assay [15] it was -0.519 (inactive); in assay [16], 0.319 (inactive); in [17], -0.639; in [18], 0.357 (inactive); in assay [19], 0.722 (inactive). This molecule also yielded a z-score in [20] of -0.0344.
As for `C[C@@H]1C=CCC(=O)OC[C@H](C)C(=O)N[C@@H](Cc2ccccc2)C(=O)OC1`, the composite z-score was 0.033 in assay [1]; -0.0535 in assay [6]; -0.0736 in [7]; 0.519 with Torsin-1A (Homo sapiens) [8]; 0.59 with Torsin-1A (Homo sapiens) [9]; 0.638 in [10]. The composite z-score in assay [12] was -0.0287. Moreover, the z-score was -3.11 (inactive) in [2]; -1.23 (inactive) in [3]; 1.43 (inactive) in assay [4]; -0.846 (inactive) in [5]; -0.596 (inactive) in assay [11]; 0.296 (inactive) in assay [13]. Moreover, the z-score was -0.506 (inactive) in assay [14]; -0.307 (inactive) in assay [15]; -1.2 (inactive) in [16]; 0.826 in assay [17]; -0.348 (inactive) in assay [18]; -0.928 (inactive) in [19]. Also, in assay [20], the z-score was -0.396.
